The entries come from a sample that favours hits as a whole.
TTR transcr act – TTR transcription activators in neuroblastoma reporter cells, primary screen, cell-based, luminescence, SH-SY5Y, TTR promoter Gaussia luciferase | activation, % at 16.7 µM | 100% = recombinant luciferase protein wells | 92,000 tested, 1.3% active;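 active = activation above the mean of all tested compounds plus 3 SD, cut at about 9.5% in these data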;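 also: cells exposed to compounds for one day before reading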
TTR inh HuH7 – TTR promoter reporter inhibitors in hepatoma cells, counter-screen for TTR transcription activator project, cell-based, luminescence, HuH7 hepatoma | shares compounds with TTR transcr act | HuH7 TTR promoter-Gaussia luciferase reporter | inhibition, % at 16.7 µM | 1,100 tested, 4% active;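 active = average inhibition above the solvent-only control wells' mean plus 3 SD, cut at about 15% in these data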;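 also: inhibitors lower well luminescence so higher value means more inhibition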
TTR up confirm – TTR transcription activators, retest, confirmation, cell-based, luminescence, SH-SY5Y, triplicate | shares compounds with TTR transcr act | activation, % at 16.7 µM | 1,100 tested, under 10 active | AID 1117280, 2014 | SHSY5Y TTR promoter Gaussia luciferase; 100% = purified Lucia enzyme wells, no cells;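 active = mean activation above a set limit taken from the earlier primary screen, cut at about 11% in these data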
A number is an active result; - = inactive.

SMILES	TTR transcr act	others
CC(=O)c1cccc(Nc2nc(N3CCOCC3)nc(N3CCOCC3)n2)c1	-
CCNC(=O)COC(=O)c1cc(=O)[nH]c2ccccc12	-
CC(C)Oc1ccc(S(=O)(=O)N2CCCCCC2)c2ccccc12	-
O=C(CCN1CCOCC1)NCc1ccccc1	-
O=C(Nc1ccc([N+](=O)[O-])cc1)NN1CCCCCC1	-
CCOC(=O)C1CCN(S(=O)(=O)c2ccc3[nH]c(=O)oc3c2)CC1	-
COc1ccc(Oc2ccc(N/C=C3\CCCC3=O)cc2)cc1	-
O=C(CN1CCC(NC(=O)c2ccccc2Cl)CC1)NCc1ccccc1	-
COc1ccccc1C(=O)C1CCCN(C(=O)c2cc(CC(C)C)nc(C)n2)C1 (stereo not drawn)	19.0	TTR inh HuH7=-;TTR up confirm=-
CCCCSc1cc(=O)n(-c2ccccc2)nc1C(=O)OCC	10.4	TTR inh HuH7=-;TTR up confirm=-
CCOc1ccc(N2C(=O)CSC2=S)cc1	-
Cc1cccc(C(=O)NC(=S)NC(C)c2ccccc2)c1 (stereo not drawn)	-
CC1=C(C(=O)Nc2ccccc2C)C(c2ccccc2)NC(=O)N1 (stereo not drawn)	-
COc1cc(CO)ccc1OCC(=O)N1CCc2ccccc21	-
CC(C)CN1C(=O)C[C@]2(C(=O)N(C)c3ccc(NC(=O)c4cc(F)ccc4F)cc32)C1c1ccccc1 (stereo partly drawn)	-
C=Cn1cc(CNC[C@H]2O[C@@H](n3cc(C)c(=O)[nH]c3=O)C[C@@H]2O)c(C)n1	11.4	TTR inh HuH7=-;TTR up confirm=-
CCn1c(=O)cc(OCC(=O)Nc2nc(C)cs2)c2ccccc21	10.6	TTR inh HuH7=-;TTR up confirm=-
Cn1cccc1/C=N/NC(=O)Cc1ccccc1	-
CCOC(=O)[C@H]1[C@H]2COc3ccc(Cl)cc3[C@@H]2N2C(=O)c3ccc(C)cc3NC(=O)[C@@]12C	13.2	TTR inh HuH7=-;TTR up confirm=-
CCCn1c(SCC(=O)N2CCc3ccccc32)nnc1-c1ccco1	-
COc1ccccc1C1=NOC(Cn2c(NCC3CCCO3)nc3c2c(=O)n(C)c(=O)n3C)C1 (stereo not drawn)	-
O=C(O[C@H]1CC[C@@]23CCCN2C(=O)CCC[C@H]3C1)N1CCN(c2ccccc2)CC1	-
COC(=O)c1ccc(Cn2ccc3ccc(-c4ccc5ccn(Cc6ccccc6)c5c4)cc32)cc1	-
COC(=O)c1cc(-c2cnc(OC)nc2OC)c(=O)n2c1CCC2	-
CN(C)CC(=O)N1c2ccccc2Sc2ccc(Cl)cc21	-
SMILES	TTR transcr act	others
CCOC(=O)[C@@]12CCCC3=C1N(CCC3)C(=O)[C@H]2CC(=O)N1CCOCC1	-
CC1CN(C2CCCCC2)C(=S)NC1=O (stereo not drawn)	-
CCOCC(=O)NCc1ccc2c(c1)OCO2	12	TTR inh HuH7=-;TTR up confirm=-
CC12CC3(C)CC(C)(C1)CC(C(=O)NC(=S)N1CCOCC1)(C2)C3	-
COC(=O)[C@]12C[C@H](CC(=O)NCCc3ccccc3OC)C(=O)N(CCc3ccc(OC)c(OC)c3)C1=C[C@H](C(C)C)O[C@@H]2C1CC1	-
COc1cc(OC)c(NC(=O)c2cccc(F)c2)cc1Cl	-
CCOC(=O)[C@@]12CCCC=C1N(CCc1ccc(Cl)cc1)C(=O)[C@H]2CC(=O)N1CCSCC1	-
Cc1cccc(C)c1NC(=O)COC(=O)c1cc(=O)[nH]c2ccccc12	-
Cc1ccc(CS(=O)(=O)c2nsc(C)c2C#N)cc1	19.2	TTR inh HuH7=-;TTR up confirm=-
COC1=C(Nc2ccc(OC)cc2)C(=O)C(OC)=C(Nc2ccc(OC)cc2)C1=O	-
COc1ccccc1-n1cnc2c(c1=O)c1nc3ccccc3nc1n2CCc1ccccc1	-
CCOC(=O)N1CCN(C(=O)C[C@H]2C[C@@]3(C(=O)OC)C(=C[C@H](C(C)C)O[C@@H]3C3CC3)N(Cc3ccc(Cl)cc3Cl)C2=O)CC1	-
COc1ccc(CNc2ncnc3cc(Cl)ccc23)cc1	-
COc1ccc(SCCc2nnc(-c3ccccc3)o2)cc1	-
COc1cc(F)c(S(=O)(=O)N2CCCN(S(=O)(=O)c3cccc(N)c3)CC2)c(F)c1	-
O=C(NCc1ccccc1Cl)NC(=O)c1ccccc1	-
CC(C)CC(CCOCCO)NC(=O)OCc1ccccc1[N+](=O)[O-] (stereo not drawn)	-
S=c1[nH]ncn1/N=C/c1ccccc1	18	TTR inh HuH7=-;TTR up confirm=-
C/C(=N\Nc1ccc(Cl)c(C(=O)O)c1)c1ccc2c(c1)OCO2	-
NC1=NC(=O)/C(=C/c2ccccc2OCC(=O)Nc2ccc(F)cc2)S1	9.9	TTR inh HuH7=-;TTR up confirm=-
O=C1CCN(Cc2ccccc2)C=C1c1ccc2ccccc2c1	10.4	TTR inh HuH7=-;TTR up confirm=-
C[C@H]1C(c2ccccc2F)O[C@]2(C[C@H](O)c3c(ccc4ccccc34)O2)C[C@@H]1O (stereo partly drawn)	-
CC(C)CNS(=O)(=O)/C=C/c1cc2c(cc1CNC(=O)OC(C)(C)C)OCO2	-
CCn1cc(Br)c(C(=O)NN)n1	16	TTR inh HuH7=-;TTR up confirm=-
N/C(=N\O)c1cccc(CS(=O)(=O)c2ccccn2)c1	10.0	TTR inh HuH7=-;TTR up confirm=-
SMILES	TTR transcr act	others
CCCN(N=Nc1cccc([N+](=O)[O-])c1)c1cccc([N+](=O)[O-])c1	-
COc1ccc(S(=O)(=O)NC(C)C(=O)Nc2ccccc2F)cc1 (stereo not drawn)	-
CCN(CC)CCNC(=O)C(=O)Nc1cc2c3c(c1)CC(=O)N3CCC2	-
COc1ccccc1C1=NOC(Cn2c(=O)c3c(ncn3C)n(C)c2=O)C1 (stereo not drawn)	16.4	TTR inh HuH7=-;TTR up confirm=-
COC(=O)[C@]12C[C@H](CC(=O)NCCCN3CCCC3=O)C(=O)N(Cc3ccc(Cl)cc3Cl)C1=C[C@H](C1CCCC1)O[C@@H]2C	-
CCOc1ccc(/C=C2/C(=N)N3OC(C)=CC3=NC2=O)cc1OC	9.9	TTR inh HuH7=-;TTR up confirm=-
Cc1ccccc1NC(=O)O[C@H]1CC[C@@]23CCCN2C(=O)CCC[C@H]3[C@H]1C	-
COP(=O)(O)[C@@H](CC(C)C)NC(=O)OCc1ccccc1	-
C=CCN1C(=O)[C@@H](CC(=O)N2CCN(C(=O)C3CC3)CC2)[C@]2(C(=O)OC)CCCCC=C12	-
COc1ccc(Cc2nnc(-c3ccccc3)o2)cc1	-
COc1ccc(Cc2nnc(NC(=O)c3ccc(OC(C)=O)cc3)s2)cc1OC	-
C=CCN(Cc1ccc(OC)cc1OC)C(C#Cc1ccccc1)c1ccccc1 (stereo not drawn)	-
Nn1c(-c2ccccc2)nc2ccccc2c1=O	-
O=C1CCN(Cc2ccccc2)C=C1c1ccc(C(F)(F)F)cc1	-
CCOC(=O)C1C(=O)CC(C)(O)C(C(=O)OCC)C1c1ccc(SC)cc1 (stereo not drawn)	-
COc1ccc2[nH]c3c(c2c1)CCN[C@]31C(=O)N(C)c2ccc(Br)cc21	-
